High-throughput results (PubChem BioAssay)
mIDH1 inhibitor – inhibitors of human mutant IDH1 R132H. Potency, µM (doses to about 76.6 µM), without a hit: top-dose activity change, negative = inhibition, actives largely listed as inhibitors. O75874. hit rate 0.093% among 390,000. IDH1-R132H enzyme, NADPH consumption, diaphorase/resazurin fluorescence; also: % is scaled to controls: 0 for no effect and ±100 for the full control effect; nearly all actives have a fitted effect of over 65% in size
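IDH1-R132H (0.5 ug/mL) preincubated 30 min with compound, then NADPH (0.016 mM) and alpha-KG (2 mM) added; 80 min at RT, pH 7.5. Remaining NADPH coupled via diaphorase/resazurin to fluorescence (540/590 nm); concentration-response curves normalized to no-enzyme control.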
TrxR1 substrate – substrates of rat thioredoxin reductase 1. purified TrxR1 substrate turnover, NADPH consumption readout. Potency, µM (doses to about 114 µM), for inactives: top-dose activity change, negative = substrate turnover. hit rate 0.01% among 390,000. AID 588456; also: % is scaled to controls: 0 for no effect and ±100 for the full control effect; nearly all actives have a fitted effect of over 50% in size
Target sequence (O89049 whole entry, looked up): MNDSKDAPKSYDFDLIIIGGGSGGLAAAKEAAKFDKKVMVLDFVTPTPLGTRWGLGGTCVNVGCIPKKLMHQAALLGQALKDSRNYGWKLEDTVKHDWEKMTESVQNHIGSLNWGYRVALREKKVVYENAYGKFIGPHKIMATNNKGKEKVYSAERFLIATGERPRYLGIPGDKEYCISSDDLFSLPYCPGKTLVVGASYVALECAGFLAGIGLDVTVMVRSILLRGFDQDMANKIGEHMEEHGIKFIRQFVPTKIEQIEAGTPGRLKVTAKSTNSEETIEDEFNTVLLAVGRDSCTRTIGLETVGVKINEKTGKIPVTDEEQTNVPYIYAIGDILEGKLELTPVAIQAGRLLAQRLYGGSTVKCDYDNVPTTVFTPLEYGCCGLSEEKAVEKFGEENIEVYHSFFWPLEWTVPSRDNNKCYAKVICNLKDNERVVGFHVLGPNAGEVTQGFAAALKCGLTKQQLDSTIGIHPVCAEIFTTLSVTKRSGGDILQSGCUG
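Rat TrxR1, dispensed at 90 nM, was prereduced with 400 uM NADPH (final) for 5 min at ~22 deg C, then incubated with compound 15 min before 400 uM selenite. A first-read NADPH fluorescence drop versus no-compound background flagged substrates.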
Glioma ERSR ind – ER stress response induction in glioma. Potency, µM, inactives show at the highest dose activation, most hits filed as activators. U87-MG GRP78 promoter luciferase reporter, 16 h. hit rate 0.02% among 420,000; also: series mostly up to about 76 µM; % of control where 0% means no effect; nearly all actives have a fitted effect of over 35% in size
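ERSR induction read as luciferase luminescence (Bright-Glo, 10 min at room temperature) in stably transfected human U87-MG glioma cells exposed to compounds for 16 h, using GRP78 as sensor.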
TrxR1 inh – blocks rat thioredoxin reductase 1. recombinant rTrxR1, NADPH fluorescence consumption, selenite substrate. hit rate 1% among 390,000. Potency, µM (titrated, usually from 114 µM), for inactives: top-dose activity change, negative = inhibition, hits mostly inhibitors. AID 588453; also: % is scaled to controls: 0 for no effect and ±100 for the full control effect; nearly all actives have a fitted effect of over 65% in size
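Rat TrxR1 (90 nM in the dispensed reagent) was pre-reduced with 400 uM NADPH for 5 min at room temperature, then incubated with compound for 15 min. After 400 uM selenite was added, NADPH fluorescence (Ex 340/Em 450 nm) was followed for 8 min.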
12-LOX inh – blocks human arachidonate 12S-lipoxygenase; purified 12hLO, xylenol orange hydroperoxide absorbance; hit rate 1.1% among 580,000; Potency, µM (highest dose often 108 µM), for the others: at the highest dose activity change, negative = inhibition, hits mostly inhibitors; P18054; AID 1671190; also: % is scaled to controls: 0 for no effect and ±100 for the full control effect
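Purified human 12hLO at 150 nM in 25 mM Hepes, 0.01% Triton X-100, pH 7.0, preincubated 15 min at room temperature with compound. Reaction started with 40 uM arachidonic acid, 30 min at room temperature. Hydroperoxide measured by Fe-xylenol orange, 573/405 nm absorbance ratio.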
Anesthetic bind – binds horse apoferritin like a general anesthetic; apoferritin/1-aminoanthracene competitive binding, fluorescence; Potency, µM (series often up to 77.5 µM), inactives show at the highest dose activity change, negative = displacement, most hits filed as inhibitors; hit rate 0.074% among 350,000; AID 485281; also: % is scaled to controls: 0 for no effect and ±100 for the full control effect; nearly all actives have a fitted effect of over 20% in size
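Read-out: endpoint 1-AMA fluorescence, excitation 380 nm and emission 535 nm, after compounds sit 10 min at room temperature with 10 uM horse-spleen apoferritin in 50% saturated 1-AMA/PBS. Values come from four-parameter Hill fits.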
Active calls of the source: *; [ ] = another dose, or the depositor's remark. A selection: hits, their analogues and other compounds. The true share with any hit is near 1.7%. Calls follow the shape of the dose curve; as a rule, active = well fitted curve in the direction sought with a large enough effect; inconclusive = small, poorly fitted or top-dose-only effect, or another doubt; inactive = no such curve, though single readings can be large; an effect the other way counts as inactive or inconclusive. Potency is read from the fitted curve at half-maximal effect.

COc1ccc(-n2cnc3cc(C(=O)N4CCSCC4)ccc3c2=O)cc1Cl was read as 12-LOX inh 0%.
For Cc1ccccc1/C=N/NC(=O)c1cccnc1 the results were mIDH1 inhibitor -1%, TrxR1 substrate -6%, Glioma ERSR ind 4%, TrxR1 inh -3%, 12-LOX inh inconclusive and Anesthetic bind -5%.
`COC(=O)CCSc1nc(N2CCOCC2)c2c(c1C#N)CC(C)(C)OC2` gave mIDH1 inhibitor 7%, TrxR1 substrate -7%[57.1 µM], Glioma ERSR ind -3%, TrxR1 inh 2%, 12-LOX inh 44% and Anesthetic bind -6%.
CC1(c2ccccc2)N(Cc2ccccc2C#N)C(=O)OC12CCN(Cc1c[nH]c3ccccc13)CC2 (centres undefined) was read as 12-LOX inh 32µM*.
Screening c1ccc(CC(CCNCc2ccco2)c2ccco2)cc1 (centres undefined) returned 12-LOX inh -3%.
Screening Cc1ccc(-c2csc3nc[nH]c(=S)c23)cc1 returned mIDH1 inhibitor 2%, TrxR1 substrate -5%[57.1 µM], Glioma ERSR ind 5%, TrxR1 inh -56%[57.1 µM], 12-LOX inh 35µM* and Anesthetic bind -3%.
Screening S=c1nc[nH]c2c1sc1nc(-c3ccccc3)c3c(c12)CCCC3 returned mIDH1 inhibitor 6%, TrxR1 substrate -6%, Glioma ERSR ind -5%, TrxR1 inh inconclusive, 12-LOX inh 45µM* and Anesthetic bind -2%.
O=C(CN1CCCc2nc(-c3ccccc3)ncc2C1=O)NCCc1c[nH]c2ccccc12 was read as 12-LOX inh 11%.
O=S(=O)(N1CC=C(c2c[nH]c3cc(F)ccc23)CC1)N1CCCCCC1 was read as 12-LOX inh 16µM*.
For Cc1cc(Cl)ccc1-c1nc(NCc2ccccc2)nc2ccsc12 the results were Glioma ERSR ind 4% and 12-LOX inh 40µM*.
Screening O=C(CCCN1C(=O)S/C(=C/C=C/c2ccccc2)C1=O)Nc1ccc(C(=O)O)cc1 returned mIDH1 inhibitor -6%, TrxR1 substrate -5%, Glioma ERSR ind 5%, TrxR1 inh 79µM*, 12-LOX inh -24% and Anesthetic bind -9%.
Screening CCc1ccc(-n2nc(CO)c(C(=O)NCc3ccc4c(c3)OCO4)n2)cc1 returned 12-LOX inh 2%.
O=c1c2ccccc2nc2n1CCCS2 was read as mIDH1 inhibitor 2%, TrxR1 substrate 14%, Glioma ERSR ind 2%, TrxR1 inh 30%, 12-LOX inh 4% and Anesthetic bind -9%.
`COc1ccc2ccccc2c1C1CC(=O)N2CN(Cc3ccco3)CSC2=C1C#N` (centres undefined) gave mIDH1 inhibitor 5%, TrxR1 substrate -11%, Glioma ERSR ind -3%, TrxR1 inh inconclusive, 12-LOX inh inconclusive and Anesthetic bind -17%.
`NS(=O)(=O)Nc1c(Br)cc(Br)c2cccnc12` gave TrxR1 substrate 9%[0.457 µM], Glioma ERSR ind 0% and TrxR1 inh 28µM*.
CCN(CC)Cc1ccc(CNC(=O)Cc2c[nH]c3ccccc23)cc1 was read as 12-LOX inh -1%.
O=c1c(-c2ccco2)nc2ccccc2n1C(c1ccccc1)c1nc2ccccc2[nH]1 (centres undefined) was read as 12-LOX inh 18µM*.
`O=C(Nc1cccc(Cl)c1)OCc1cnc(Cl)s1` gave mIDH1 inhibitor 3%, TrxR1 substrate 16%[57.1 µM], Glioma ERSR ind -5%, TrxR1 inh 23%[57.1 µM], 12-LOX inh 25µM* and Anesthetic bind 10µM*.
`CN(C)NC(=S)Nc1ccc(S(=O)(=O)N2CCCCC2)cc1` gave mIDH1 inhibitor -7%, TrxR1 substrate 3%[11.4 µM], Glioma ERSR ind -6%, TrxR1 inh 13%[11.4 µM], 12-LOX inh 15% and Anesthetic bind -10%.
Screening S=C(Nc1cccc(Cl)c1)Nc1cccc2cnccc12 returned mIDH1 inhibitor 11%, TrxR1 substrate -9%, Glioma ERSR ind -3%, TrxR1 inh 45µM* and Anesthetic bind -24%.
`CC(C)OC(=O)CN1C(=O)S/C(=C/c2ccc(N3CCCCC3)o2)C1=O` gave mIDH1 inhibitor 1%, TrxR1 substrate -1%, Glioma ERSR ind 1%, TrxR1 inh inconclusive, 12-LOX inh inconclusive and Anesthetic bind inconclusive.
